Seven molecules from PubChem BioAssay (NCATS) can be followed below.

Inconclusive results are not listed. The source made the active and inactive calls. Unless noted, calls come from the whole dose curve; as a rule, active = well fitted curve in either direction with a large enough effect (not every such curve was filed as active); inconclusive = small, poorly fitted or top-dose-only effect, or another doubt; inactive = flat fitted curve, though single readings scatter.

Experiment [1] concerns the target Lysosomal acid glucosylceramidase (Homo sapiens) (UniProt P04062). Kind of experiment: Glucocerebrosidase-p2 (AID 348; in the data active = potency below about 10 µM; note: potency is the fitted concentration of half-maximal effect). The settings on record: purified GBA, blue fluorogenic substrate, 40 min. An outline of the steps: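 Normal human glucocerebrosidase (0.2 nM) with blue fluorogenic substrate (80 uM final) in citrate/phosphate pH 5.9 with 10mM sodium taurocholate, 0.01% tween-20; 40 min RT, NaOH/glycine stop; fluorescence Ex 365/Em 440; AC50 from a titration from 0.6 nM upwards.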

Experiment [2] can be described thus: AP1 Signaling Pathway (AID 357).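 Note: ME-180 reporter cells stimulated with EGF at its EC50 level; % is set by controls: 0 for no effect and ±100 for the full control effect.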 The settings on record: ME-180 AP-1-bla reporter, EGF-induced, beta-lactamase ratio, 5 h; at 7.69 µM (top of the series) unless noted. In outline: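 In this screen, ME-180 cells in Opti-MEM with 0.5% dialyzed FBS received EC50 EGF and compound titrations for 5 h. AP-1 reporter beta-lactamase was detected via CCF4 ratio, giving AC50 for positive and negative modulators.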

Experiment [3] deals with Cytochrome P450 1A2 (Homo sapiens) (UniProt P05177). Kind of experiment: p450-cyp1a2 (AID 410; calls by dose curve; note: potency is the fitted concentration of half-maximal effect;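 for activity change, negative = inhibition: -100% = full effect of reference inhibitor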). The settings on record: recombinant CYP1A2, luciferin-ME demethylation, luminescence; series mostly up to 57 µM. An outline of the steps:
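20nM CYP1A2, 100uM Luciferin-ME (=Km), 100mM KPO4; cpd 10 min RT; +NADPH regen, 60 min RT; stop/detect 20 min; luminescence. Normalized to furafylline 57 uM = full inhibition.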

The nature of experiment [4]: NFAT Signaling Pathway (AID 444).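 Note: carbachol stimulus at about its EC50 of 1 µM final; % is set by controls: 0 for no effect and ±100 for the full control effect.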 The settings on record: Jurkat NFAT-bla M1, carbachol, beta-lactamase ratio, 5 h; at 7.69 µM (top of the series) unless noted. An outline of the steps: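 Jurkat cells with NFAT-driven β-lactamase reporter and co-expressed M1 receptor, stimulated with carbachol (final 1 uM, ~EC50), compound titration, 5 h at 37 °C. CCF4 loaded 1 h at RT; 460/530 nm ratio gave %activity and AC50.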

Experiment [5] has as its target Glucocorticoid receptor (Homo sapiens) (UniProt P04150). Kind of experiment: GR-EFC Redistribution (AID 451; calls by dose curve; note: potency is the fitted concentration of half-maximal effect). The settings on record: CHO-K1 GR-EFC translocation, beta-gal luminescence, 2 h. In outline:
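CHO-K1 cells expressing nuclear EA and GR-ED fragments of b-gal; compounds titrated up to 46 uM final, 2 h at 37 C. GR nuclear translocation read as complemented b-gal luminescence after 1 h RT detection.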

Experiment [6] addresses Mitogen-activated protein kinase 10 (Mus musculus) (UniProt Q61831). The experiment in a line: JNK3 AlphaScreen Assay (AID 530).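 Note: kinase came from lysate of stimulated human HepG2 cells; signal reports phosphorylation of biotinylated GST-cJun 1-79 at Ser73 with 10 µM ATP; % is set by controls: 0 for no effect and ±100 for the full control effect.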 The settings on record: JNK3 lysate, c-Jun phosphorylation; series mostly up to 57.1 µM. In outline: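 HepG2 lysate (IL-1b/TNFa pre-activated) + biotin-GST-cJun 1-79 + anti-pSer73 cJun; cpd titration, 15 min RT; ATP 10 uM start; Tris pH 7.6, MgCl2, DTT, vanadate; beads in EDTA buffer; AlphaScreen.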

Experiment [7] deals with 3',5'-cyclic-AMP phosphodiesterase 4B (Homo sapiens) (UniProt Q07343). Kind of experiment: qHTS Assay for Inhibitors of PDE-IV (AID 607; active = well fitted activation curve with a large enough effect in the main read-out, with a control signal flat, not every such curve was filed as active; note: % of control where 0% means no effect). The settings on record: HEK293 ACTOne CNG channel cells, membrane potential fluorescence; series mostly up to 22.9 µM. In outline: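 The readout is membrane depolarisation from a cAMP-sensing CNG channel, detected with a potential dye at ex 535/em 590. Cells were HEK293-derived (endogenous PDE-IV) at 1000 cells/well, titrated up to 22.9 uM final.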

Experiment [8] can be described thus: qHTS Assay for Lipid Storage Modulators (AID 1519; calls by dose curve). The settings on record: Drosophila S3 cells, BODIPY lipid droplet/cell ratio, laser cytometry, cells loaded with oleic acid; for activity change, negative = inhibition: at 57.5 µM (top of the series). In outline: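 Cells seeded at 5,000 per well were treated with compounds over a concentration series and loaded with oleic acid (400 uM, as added). Lipid droplet fluorescence (488 nm excitation, 500-530 nm channel) was read by laser-scanning cytometry and normalized to 20 uM Triacsin C.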

Experiment [9] is described as follows: Primary qHTS for small molecule stabilizers of the endoplasmic reticulum resident proteome: Secreted ER Calcium Modulated Protein (SERCaMP) assay (AID 1508630; active = well fitted curve in the direction sought with a large enough effect; an effect the other way counts as inactive or inconclusive; note: % is set by controls: 0 for no effect and ±100 for the full control effect). The settings on record: SH-SY5Y GLuc-SERCaMP (Gaussia luciferase released on ER calcium loss) secretion, thapsigargin, luminescence; series mostly up to 38.4 µM. In outline: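 The SH-SY5Y reporter protocol was run at 3 concentrations up to 38.3 uM (primary) or 11 concentrations (follow-up): 16 h compound, 100 nM thapsigargin for 4 h, then extracellular luciferase luminescence.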

Experiment [10] can be described thus: Stat Signaling Pathway (AID 446). The settings on record: ME-180 (cervical carcinoma) SIE beta-lactamase reporter, IL-6 stimulated, 5 h; at 7.69 µM (top of the series) unless noted. In outline:
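Emission at 460 and 530 nm (excitation 405 nm) reports SIE-controlled beta-lactamase in ME-180 cells. Cells received compound with 40 pM IL-6 for 5 hrs at 37 C; data scaled between 300 pM IL-6 and 125 nM JAK-inhibitor controls.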

Experiment [11] deals with Cytochrome P450 3A4 (Homo sapiens) (UniProt P08684). The experiment in a line: qHTS Assay for Inhibitors and Substrates of Cytochrome P450 3A4 (AID 884; active = well fitted curve in the direction sought with a large enough effect; an effect the other way counts as inactive or inconclusive; note: % is set by controls: 0 for no effect and ±100 for the full control effect; nearly all actives have a fitted effect of over 50% in size). The settings on record: recombinant CYP3A4, Luciferin-PPXE luminescence; series mostly up to 57.1 µM. An outline of the steps:
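Luminescent readout of luciferin produced by CYP3A4 (20 nM) dealkylation of Luciferin-PPXE, 25 uM (its KM). NADPH-driven reaction ran 60 min at RT after 10 min compound preincubation; data scaled to 57 uM ketoconazole as 100% inhibition.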

For experiment [12] the target is unchanged. The experiment in a line: qHTS Assay for Activators of Cytochrome P450 3A4 (AID 885; active = well fitted curve in the direction sought with a large enough effect; an effect the other way counts as inactive or inconclusive; note: potency is the fitted concentration of half-maximal effect; nearly all actives have a fitted effect of over 65% in size). The settings on record: recombinant CYP3A4, Luciferin-PPXE luminescence, 60 min; series mostly up to 57.1 µM. In outline: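 Activators are scored by enhanced luminescence from CYP3A4 conversion of luciferin-PPXE (25uM, equal to KM) to luciferin, after 60 min at RT with an NADPH-regenerating system.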

Experiment [13] concerns the target Cytochrome P450 2D6 (Homo sapiens) (UniProt P10635). The experiment in a line: qHTS Assay for Inhibitors and Substrates of Cytochrome P450 2D6 (AID 891; active = well fitted curve in the direction sought with a large enough effect; an effect the other way counts as inactive or inconclusive; note: potency is the fitted concentration of half-maximal effect; nearly all actives have a fitted effect of over 60% in size). The settings on record: recombinant CYP2D6, luciferin-ME EGE luminescence; series mostly up to 57.1 µM. An outline of the steps: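 Luminescent read-out of luciferin formed by 5 nM human CYP2D6 demethylating 30 uM Luciferin-ME EGE (Km level) over 60 min at room temperature after NADPH regeneration addition. Data normalized to full inhibition by 1.43 uM quinidine.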

Experiment [14] addresses Glucocorticoid receptor (Homo sapiens) (UniProt P04150). Kind of experiment: GR-GFP Redistribution (AID 450;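 active = compounds whose dose series gives a full or clear partial fitted curve of increased nuclear translocation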; note: potency is the fitted concentration of half-maximal effect). The settings on record: U2OS GR-GFP nuclear translocation, laser cytometry, 2 h.
Experiment [15] can be described thus: Confirmation and Secondary Assay for Modulators of Hemoglobin Beta Chain Splicing at IVS2 654 locus (AID 910; active = well fitted curve in the direction sought with a large enough effect; an effect the other way counts as inactive or inconclusive;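 note: HeLa cells stably carrying EGFP split by mutant beta-globin IVS2-654 intron; % of control where 0% means no effect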). The settings on record: HeLa EGFP-654 splicing reporter, GFP fluorescence, 48 h; series mostly up to 38.3 µM. In outline:
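HeLa cells stably expressing EGFP interrupted by β-globin IVS2-654 intron, seeded overnight in Opti-MEM/2% FCS, then treated 2 days at 37 °C. Restored splicing read as total peak GFP intensity per well by laser scanning cytometry (488 nm excitation, 500–520 nm emission); 500 nM antisense PNA as control.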

Experiment [16] can be described thus: Confirmation and Secondary Assay for Modulators of Hemoglobin Beta Chain Splicing at IVS2 705 locus (AID 930; active = well fitted curve in the direction sought with a large enough effect; an effect the other way counts as inactive or inconclusive;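 note: HeLa cells stably expressing the EGFP-705 splicing reporter; GFP fluorescence per well restored by corrected splicing of the IVS2-705 intron in EGFP; % of control where 0% means no effect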). The settings on record: HeLa EGFP-705 splicing reporter, GFP fluorescence, 48 h; series mostly up to 38.3 µM. An outline of the steps: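 HeLa IVS2-705 EGFP reporter cells, 500/well, compound 2 d at 37C; correct splicing yields fluorescent EGFP. Control: 500 nM antisense PNA. Read-out: total peak GFP intensity.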

Experiment [17] has as its target Ubiquitin carboxyl-terminal hydrolase 1 (Homo sapiens) (UniProt O94782). The experiment in a line: Inhibitors of USP1/UAF1: Pilot qHTS (AID 504865; active = well fitted curve in the direction sought with a large enough effect; an effect the other way counts as inactive or inconclusive;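 note: rhodamine fluorescence freed from ubiquitin-rhodamine substrate followed over time; top concentration of the series differs between compounds; % is set by controls: 0 for no effect and ±100 for the full control effect; nearly all actives have a fitted effect of over 35% in size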). The settings on record: purified USP1/UAF1, Ub-rhodamine cleavage fluorescence; series mostly up to 54.9 µM. An outline of the steps: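 1nM USP1/UAF1 + cpd, 15 min RT; start w/ Ub-Rho 150nM final; kinetic FL 480/540 nm, 6 reads q60 s. Buffer 50mM HEPES pH 7.8, 0.5mM EDTA, 1mM TCEP, 0.01% Tween-20, 0.1 mg/ml BSA.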

Setting [18] is: measured here: cell count channel max response.
The mark [19] stands for this setting: measured here: lipid channel max response.

Cytochrome P450 3A4 (Homo sapiens), sequence (P08684 whole entry, looked up): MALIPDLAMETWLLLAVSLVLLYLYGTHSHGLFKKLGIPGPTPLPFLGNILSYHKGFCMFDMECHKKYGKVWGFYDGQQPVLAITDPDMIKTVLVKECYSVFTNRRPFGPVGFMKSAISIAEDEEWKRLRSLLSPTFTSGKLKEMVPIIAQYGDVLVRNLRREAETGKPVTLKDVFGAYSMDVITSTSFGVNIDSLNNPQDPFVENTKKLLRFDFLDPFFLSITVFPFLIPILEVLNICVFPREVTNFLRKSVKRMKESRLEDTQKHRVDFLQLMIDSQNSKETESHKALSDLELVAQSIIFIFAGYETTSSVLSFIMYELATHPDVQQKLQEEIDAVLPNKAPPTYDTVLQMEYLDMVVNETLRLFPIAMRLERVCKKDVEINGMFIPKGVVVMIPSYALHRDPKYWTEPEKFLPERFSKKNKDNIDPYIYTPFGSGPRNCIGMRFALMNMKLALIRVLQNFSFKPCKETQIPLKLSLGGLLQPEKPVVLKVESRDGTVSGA
3',5'-cyclic-AMP phosphodiesterase 4B (Homo sapiens), sequence (Q07343 whole entry, looked up): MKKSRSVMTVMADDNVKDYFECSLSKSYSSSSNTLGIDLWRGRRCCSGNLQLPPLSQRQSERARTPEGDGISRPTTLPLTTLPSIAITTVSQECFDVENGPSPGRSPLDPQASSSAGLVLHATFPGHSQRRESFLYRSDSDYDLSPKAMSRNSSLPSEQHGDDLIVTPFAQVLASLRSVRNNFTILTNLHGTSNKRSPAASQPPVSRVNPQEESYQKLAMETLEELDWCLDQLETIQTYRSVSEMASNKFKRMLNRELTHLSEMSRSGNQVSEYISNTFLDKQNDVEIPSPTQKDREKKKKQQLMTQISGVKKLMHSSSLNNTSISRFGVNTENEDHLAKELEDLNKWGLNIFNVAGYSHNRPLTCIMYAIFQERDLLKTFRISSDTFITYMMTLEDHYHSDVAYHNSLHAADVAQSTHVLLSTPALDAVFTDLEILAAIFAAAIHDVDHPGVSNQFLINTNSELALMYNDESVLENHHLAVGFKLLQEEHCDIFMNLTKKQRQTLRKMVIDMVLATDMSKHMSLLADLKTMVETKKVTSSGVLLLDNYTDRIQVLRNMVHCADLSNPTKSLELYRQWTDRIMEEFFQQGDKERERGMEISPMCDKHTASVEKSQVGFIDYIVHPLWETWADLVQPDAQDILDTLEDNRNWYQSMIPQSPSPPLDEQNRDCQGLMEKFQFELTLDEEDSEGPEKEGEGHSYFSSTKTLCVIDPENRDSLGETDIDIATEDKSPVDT
Lysosomal acid glucosylceramidase (Homo sapiens), sequence (P04062 whole entry, looked up): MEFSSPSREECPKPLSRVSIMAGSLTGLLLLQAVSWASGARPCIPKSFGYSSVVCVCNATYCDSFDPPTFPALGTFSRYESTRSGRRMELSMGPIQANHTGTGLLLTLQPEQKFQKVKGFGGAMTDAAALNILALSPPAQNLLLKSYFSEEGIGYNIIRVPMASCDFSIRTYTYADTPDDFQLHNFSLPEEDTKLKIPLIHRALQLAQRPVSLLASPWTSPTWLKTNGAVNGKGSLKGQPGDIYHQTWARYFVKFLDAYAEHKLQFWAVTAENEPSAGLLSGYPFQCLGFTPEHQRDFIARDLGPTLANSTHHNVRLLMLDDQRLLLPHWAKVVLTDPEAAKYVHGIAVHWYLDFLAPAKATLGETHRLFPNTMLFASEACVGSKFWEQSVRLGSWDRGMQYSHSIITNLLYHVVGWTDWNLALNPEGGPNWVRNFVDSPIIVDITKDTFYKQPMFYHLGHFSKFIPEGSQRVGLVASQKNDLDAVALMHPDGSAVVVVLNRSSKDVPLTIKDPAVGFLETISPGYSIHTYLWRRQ
Cytochrome P450 1A2 (Homo sapiens), sequence (P05177 whole entry, looked up): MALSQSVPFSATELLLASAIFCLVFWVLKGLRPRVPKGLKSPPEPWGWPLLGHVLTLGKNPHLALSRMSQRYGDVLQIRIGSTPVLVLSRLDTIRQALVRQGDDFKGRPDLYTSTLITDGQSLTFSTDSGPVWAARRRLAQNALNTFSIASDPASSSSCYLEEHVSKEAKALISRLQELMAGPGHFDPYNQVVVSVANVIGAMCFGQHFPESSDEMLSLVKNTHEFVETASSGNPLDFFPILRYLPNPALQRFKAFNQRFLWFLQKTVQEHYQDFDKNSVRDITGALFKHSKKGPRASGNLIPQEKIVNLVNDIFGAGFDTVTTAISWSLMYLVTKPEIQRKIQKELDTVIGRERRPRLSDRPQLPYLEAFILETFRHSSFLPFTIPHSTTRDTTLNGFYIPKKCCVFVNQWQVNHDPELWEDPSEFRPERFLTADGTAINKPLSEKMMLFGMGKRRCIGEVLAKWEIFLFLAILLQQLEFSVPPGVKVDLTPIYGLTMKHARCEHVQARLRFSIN
Glucocorticoid receptor (Homo sapiens), sequence (P04150 whole entry, looked up, the tested form may be a part): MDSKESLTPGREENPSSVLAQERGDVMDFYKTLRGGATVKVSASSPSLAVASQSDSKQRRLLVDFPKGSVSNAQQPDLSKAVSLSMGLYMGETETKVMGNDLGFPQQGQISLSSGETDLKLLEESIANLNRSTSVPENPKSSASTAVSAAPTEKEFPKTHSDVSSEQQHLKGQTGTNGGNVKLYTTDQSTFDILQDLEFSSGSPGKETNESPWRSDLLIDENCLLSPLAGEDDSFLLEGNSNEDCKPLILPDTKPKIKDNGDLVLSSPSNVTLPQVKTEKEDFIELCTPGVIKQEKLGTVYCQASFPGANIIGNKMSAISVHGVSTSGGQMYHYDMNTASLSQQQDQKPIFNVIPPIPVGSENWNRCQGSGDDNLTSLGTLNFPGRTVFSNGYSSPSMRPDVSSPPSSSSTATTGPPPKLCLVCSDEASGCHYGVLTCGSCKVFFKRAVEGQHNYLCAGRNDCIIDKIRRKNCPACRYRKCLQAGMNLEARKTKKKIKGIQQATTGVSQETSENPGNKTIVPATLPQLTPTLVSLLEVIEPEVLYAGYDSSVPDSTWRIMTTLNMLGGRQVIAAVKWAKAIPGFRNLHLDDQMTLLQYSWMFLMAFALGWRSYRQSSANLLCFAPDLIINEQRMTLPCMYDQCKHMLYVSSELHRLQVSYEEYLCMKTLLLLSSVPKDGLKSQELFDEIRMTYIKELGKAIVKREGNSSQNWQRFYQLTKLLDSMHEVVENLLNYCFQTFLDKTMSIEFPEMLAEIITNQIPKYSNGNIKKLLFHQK
Ubiquitin carboxyl-terminal hydrolase 1 (Homo sapiens), sequence (O94782 whole entry, looked up): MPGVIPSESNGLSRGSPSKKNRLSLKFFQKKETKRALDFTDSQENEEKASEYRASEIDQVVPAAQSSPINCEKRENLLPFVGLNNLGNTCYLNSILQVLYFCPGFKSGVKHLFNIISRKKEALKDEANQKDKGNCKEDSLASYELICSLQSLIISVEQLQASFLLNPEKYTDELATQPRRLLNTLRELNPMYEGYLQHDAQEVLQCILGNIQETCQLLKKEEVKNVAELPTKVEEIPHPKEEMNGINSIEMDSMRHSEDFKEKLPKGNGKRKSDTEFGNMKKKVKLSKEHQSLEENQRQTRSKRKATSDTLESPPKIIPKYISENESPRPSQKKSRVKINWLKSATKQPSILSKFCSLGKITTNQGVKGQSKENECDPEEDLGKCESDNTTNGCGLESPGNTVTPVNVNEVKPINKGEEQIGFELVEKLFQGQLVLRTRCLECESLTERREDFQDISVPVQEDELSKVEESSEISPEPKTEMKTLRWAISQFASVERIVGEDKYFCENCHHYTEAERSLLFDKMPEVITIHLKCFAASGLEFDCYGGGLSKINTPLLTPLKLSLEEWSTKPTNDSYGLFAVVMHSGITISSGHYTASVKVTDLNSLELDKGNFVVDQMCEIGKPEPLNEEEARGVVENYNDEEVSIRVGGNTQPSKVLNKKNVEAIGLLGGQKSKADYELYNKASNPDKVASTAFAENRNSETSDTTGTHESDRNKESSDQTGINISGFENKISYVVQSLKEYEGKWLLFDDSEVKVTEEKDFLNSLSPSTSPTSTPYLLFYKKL
Cytochrome P450 2D6 (Homo sapiens), sequence (P10635 whole entry, looked up): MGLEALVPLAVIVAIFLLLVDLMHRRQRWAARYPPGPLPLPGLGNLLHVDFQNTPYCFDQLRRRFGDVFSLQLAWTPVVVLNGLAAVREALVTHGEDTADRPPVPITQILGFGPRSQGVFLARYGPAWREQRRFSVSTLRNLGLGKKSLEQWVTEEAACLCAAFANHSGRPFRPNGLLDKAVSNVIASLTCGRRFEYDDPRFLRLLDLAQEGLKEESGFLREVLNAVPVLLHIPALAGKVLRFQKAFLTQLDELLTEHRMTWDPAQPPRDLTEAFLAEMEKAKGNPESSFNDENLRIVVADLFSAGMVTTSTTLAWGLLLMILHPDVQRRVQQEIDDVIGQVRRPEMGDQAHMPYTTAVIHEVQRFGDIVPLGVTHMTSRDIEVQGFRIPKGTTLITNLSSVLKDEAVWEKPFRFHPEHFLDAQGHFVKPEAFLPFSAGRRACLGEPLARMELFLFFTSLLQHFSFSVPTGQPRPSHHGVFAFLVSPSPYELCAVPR

As for `COC(=O)N1CCC[C@@]2(CCN(c3ccccn3)C2)C1`, the Potency in [1] is > 11.4 µM (inactive); in [3], 15.8 µM (active); in experiment [5] it was > 46 µM (inactive). In addition, the activity change, negative = inhibition in experiment [2] was -6.02% (inactive); in experiment [4], -1.97% (inactive); in experiment [8], 5.17% (inactive). Also, in experiment [6], the call was inactive. In addition, the Potency result in experiment [7] and in experiment [9] was “inactive” each time. Besides, the values for the max response in experiment [8] (setting [18]) and in experiment [8] (setting [19]) were 2.62% and 11%, respectively.

For the molecule `O=C(c1csnn1)N1CCC2(CC1)CN(c1ccccn1)C2`, the values for the Potency in [1] and in experiment [5] were > 11.4 µM (inactive) and > 46 µM (inactive), respectively. In addition, the activity change, negative = inhibition in experiment [2] is -7.48% (inactive); in experiment [8], 4.89% (inactive). The Potency result in [3], in experiment [7], in experiment [11] and in experiment [9] was “inactive” in each case. Besides, in experiment [10], the activity, negative = inhibition was -1.49% (inactive). In addition, the result in experiment [6] was inactive. The max response in experiment [8] (setting [18]) is 15.6%; in [8] (setting [19]), 22.2%.

On to `O=C(c1ccco1)N1CCC2(CC1)CN(c1ccccc1)C2`, for which the Potency was > 11.4 µM (inactive) in experiment [1], > 46 µM (inactive) in experiment [5] and 15.8 µM (active) in experiment [12]. For the same molecule, the results for the activity change, negative = inhibition in [2], in [4] and in [8] were -1.6% (inactive), 28.4% (inactive) and 6.46% (inactive), respectively. For the same molecule, the Potency result in [3], in experiment [7], in experiment [11] and in [9] was “inactive” in each case. For the same molecule, the outcome in experiment [6] was inactive. Moreover, the max response was determined as 15.8% in [8] (setting [18]) and 25.8% in experiment [8] (setting [19]).

Regarding `O=C(c1ccco1)N1CCC2(CC1)CN(C(c1ccccc1)c1ccccc1)C2`, the Potency is > 11.4 µM (inactive) in experiment [1], > 46 µM (inactive) in experiment [5], 10 µM (active) in experiment [12] and 1.26 µM (active) in [13]. Moreover, the activity change, negative = inhibition was -3.72% (inactive) in [2], 11% (inactive) in experiment [4] and 2.1% (inactive) in experiment [8]. Besides, the Potency result in [3], in [7] and in experiment [9] was “inactive” in each case. The call in experiment [6] was inactive. In addition, the max response is 5.15% in experiment [8] (setting [18]) and 9.48% in [8] (setting [19]).

For `COCCNc1cc(-c2ccccc2CN(C)C)ncn1`, the Potency is > 11.4 µM (inactive) in [1] and > 46 µM (inactive) in [14]. In addition, the activity change, negative = inhibition in [2] was 1.28% (inactive); in experiment [4], -0.403% (inactive); in [8], 4.45% (inactive). The Potency entry in experiment [3], in experiment [7], in experiment [17] and in experiment [9] was “inactive” each time. Besides, the result in experiment [6], in experiment [15] and in experiment [16] was inactive. For the same molecule, the values for the max response in [8] (setting [18]) and in [8] (setting [19]) were 21.8% and 24.8%, respectively.

With `Cn1cccc1C(=O)N1CCC2(CC1)CN(C(=O)Nc1ccccc1)C2`, the Potency in [1] is > 11.4 µM (inactive); in experiment [5] it was > 46 µM (inactive). In addition, the results for the activity change, negative = inhibition in [2], in [4] and in experiment [8] were -4.26% (inactive), 8.61% (inactive) and 5.97% (inactive), respectively. The Potency entry in experiment [3], in experiment [7] and in experiment [9] was “inactive” each time. The molecule was called inactive in experiment [6]. Also, the max response stood at 8.17% in [8] (setting [18]) and 14.5% in experiment [8] (setting [19]).

As for `CC(C)NC(=O)N1CCC2(CC1)CCN(C(=O)c1csnn1)CC2`, the Potency is > 11.4 µM (inactive) in experiment [1] and > 46 µM (inactive) in experiment [5]. Also, the activity change, negative = inhibition was -2.2% (inactive) in experiment [2], 6.85% (inactive) in [4] and 1.46% (inactive) in [8]. In addition, the Potency result in experiment [3], in experiment [7] and in [9] was “inactive” throughout. The molecule was classed as inactive in experiment [6]. The max response is -0.0052% in experiment [8] (setting [18]) and 5.7% in experiment [8] (setting [19]).
